The full list was thinned out, with hits kept by preference.
TcdB inh: blocks C. difficile toxin B glycohydrolase activity | inhibition, % at 9.99 µM | P18177 | hit rate 0.24% among 350,000 | TcdB glycohydrolase enzymatic assay, plate reader | AID 652162; in the data active means inhibition above about 10%
Anthrax LF prot: inhibitors of Bacillus anthracis lethal factor protease; P15917; multiplex microsphere protease cleavage assay, LF; inhibition, % at 10 µM; hit rate 0.12% among 360,000; AID 588501; further: plate controls were buffer without enzyme for full effect and enzyme alone for no effect
Autofluor counter: counter-screen for toxin protease inhibitors: compound fluorescence; compound autofluorescence counterscreen, microsphere flow cytometry; stronger effect = higher value; fluorescence intensity (concentration not given with the values); hit rate 3.1% among 360,000; in the data active means fluorescence intensity above about 16000; inconclusive means no clear call, values can overlap the other calls
BoNT-F LC inh: inhibitors of Botulinum neurotoxin F light chain protease | Multiplex microsphere protease cleavage assay, flow cytometry | inhibition, % at 10 µM | hit rate 0.22% among 360,000; in the data active means inhibition above about 35%, passing the limit was not always enough; inconclusive means no clear call, values can overlap the other calls; further: plate controls were buffer without enzyme for full effect and enzyme alone for no effect
BoNT-A LC inh2: blocks Botulinum neurotoxin A light chain protease; multiplex microsphere protease substrate cleavage, flow cytometry; inhibition, % at 10 µM; hit rate 0.17% among 360,000; AID 588499; further: plate controls were buffer without enzyme for full effect and enzyme alone for no effect
* hit, by the source's call; ? = inconclusive; . = not tested or not shown. Unless noted, no stated cut-off is given here; in the data, active means inhibition above about 30%; inconclusive means no clear call, values can overlap the other calls; inactive means below that.

SMILES | TcdB inh | Anthrax LF prot | Autofluor counter | BoNT-F LC inh | BoNT-A LC inh2
COCC(=O)Nc1ccc2c(c1)[C@H]1C[C@H](CC(=O)N3CCc4ccccc4C3)O[C@H](CO)[C@H]1O2 | 0.2 | . | . | . | .
CN(Cc1ccccc1)C(=O)CCNS(=O)(=O)c1ccc2c(c1)oc(=O)n2C | . | -0.8 | 20317* | -2.9 | -0.8
CCS(=O)(=O)Nc1ccc2c(c1)C(=O)N(C)C[C@@H](OC)[C@@H](C)CN(CC1CCCCC1)[C@@H](C)CO2 | -1.4 | . | . | . | .
CC(C)NC(=O)N(C)C[C@H]1OCCCC[C@@H](C)Oc2ccc(NS(=O)(=O)c3cccs3)cc2C(=O)N([C@H](C)CO)C[C@H]1C | 1.2 | . | . | . | .
CCc1nnc(NC(=O)c2ccc(COc3ccccc3)o2)s1 | . | -3.7 | 17254* | -3.3 | -3.0
O=C(COC(=O)c1ccccn1)NCc1ccc(Cl)cc1Cl | 2.0 | -0.6 | 9588 | -6.7 | -2.8
Cc1cc(C)c(C(N)=O)c(NC(=O)Nc2ccccc2)n1 | . | -3.6 | 22860* | 0.7 | -0.4
COCCOC(=O)c1c(C)oc2ccc(OC(=O)c3cccs3)cc12 | . | 3.1 | 22293* | 2.2 | 2.1
CC(C)C#Cc1cnc2c(c1)C(=O)N([C@H](C)CO)C[C@H](C)[C@H](CN(C)C(=O)Nc1ccccc1F)O2 | 1.1 | . | . | . | .
Nc1cccc(Oc2c(F)c(F)c(Oc3cccc(N)c3)c(F)c2F)c1 | -1.1 | ? | 3904 | 38.4* | 9.8
CCn1c(=O)cc(SCC(=O)NCCCN2CCC(C)CC2)c2ccccc21 | 0.5 | 0.8 | 2605 | -0.6 | 0.1
CC1(NC(=O)N2CCCCC2)CCS(=O)(=O)C1 (stereo unspecified) | . | -1.1 | 22585* | 3.2 | 2.5
COc1ccc(NS(=O)(=O)c2ccc(NS(=O)(=O)c3cccc(C(=O)O)c3)cc2)cc1 | 0.0 | 0.4 | 5142 | 0.9 | 0.5
O=C(NCc1ccco1)c1ccc(-c2cccc(Cl)c2)o1 | 0.8 | -0.5 | 4376 | -9.4 | -1.9
Cc1cc(C(C)(C)C)nc2[nH]n(-c3ccccc3)c(=O)c12 | . | 0.7 | 20895* | -6.9 | -3.8
CCN(CC)S(=O)(=O)c1cccc(C(=O)Nc2cc(C)cc(C)c2)c1 | . | 0.5 | 3498 | 16.8 | 1.2
Brc1ccc(-c2nc(-c3cccnc3)no2)o1 | . | -7.7 | 4017 | -13.5 | -0.7
COc1cc(C(=S)N2CCCC2)ccc1O | . | -0.5 | 20063* | 1.6 | 1.9
Cn1c(=O)c2c(nc(NCCCO)n2Cc2cccc(Br)c2)n(C)c1=O | . | -0.7 | 18885* | 4.5 | ?
Cc1nc(Nc2ccccc2)[nH]c(=O)c1CCC(C)C | . | -9.0 | 9772 | 11.4 | -0.9
O=C(N[C@H]1CC[C@@H](CCNC(=O)C2CC2)O[C@H]1CO)c1ccncc1 | -0.3 | . | . | . | .
CCCNC(=O)Nc1ccc2c(c1)OC[C@H](C)N(CC1CCCC1)C[C@@H](C)[C@H](OC)CN(C)C2=O | 0.9 | . | . | . | .
O=C(CSc1ncccc1-c1nc2ccccc2[nH]1)N1CCN(c2ccccc2F)CC1 | . | -4.3 | 17934* | 4.2 | 5.3
COc1ccc(-c2oc3ncnc(NCCCN4CCOCC4)c3c2-c2ccc(OC)cc2)cc1 | . | 0.2 | 10421 | -13.8 | -0.1
Cc1noc(C)c1NC(=O)N(C)C[C@H]1Oc2ncc(/C=C/c3ccccc3)cc2C(=O)N([C@H](C)CO)C[C@@H]1C | -0.2 | . | . | . | .
SMILES | TcdB inh | Anthrax LF prot | Autofluor counter | BoNT-F LC inh | BoNT-A LC inh2
COc1ccc(OC)c(N/C(C)=C/C(=O)c2ccc(C)o2)c1 | -1.8 | -1.2 | 20443* | -7.4 | ?
COC(=O)CSc1nc(C)cc(C)n1 | 0.4 | -3.2 | 4901 | -4.3 | -0.9
COCC(=O)Nc1nc(-c2ccccc2)c(C)s1 | . | -0.8 | 19856* | -1.5 | -1.4
Cc1ccc(C(C(=O)NC2CCCC2)N(C(=O)c2csnn2)c2ccccc2)o1 (stereo unspecified) | 0.7 | -9.9 | 3859 | 15.4 | -2.4
CO[C@@H]1CN(C)C(=O)c2ccc(NC(=O)c3ccccc3F)cc2OC[C@H](C)N(C(C)=O)C[C@@H]1C | -0.1 | . | . | . | .
O=C(CCn1c(=O)c2sccc2n(CC(=O)NCc2ccco2)c1=O)NCc1ccccc1 | . | -4.2 | 24369* | -8.8 | -4.2
CC(C)CNC(=O)c1c(F)c(F)c(F)c(F)c1F | 10.4* | 5.2 | 4720 | 0.0 | 0.0
CCOc1ccc2oc(-c3ccccc3)c(C(=O)N3CCN(C)CC3)c2c1 | . | 3.5 | 22066* | 4.7 | 3.1
COC(=O)C1=C(C)N(C)C(=O)NC1c1cc(Cl)cc(Cl)c1OC (stereo unspecified) | . | 0.4 | 17435* | -5.2 | ?
COCCn1c(N2CCN(c3ccc(OC)cc3)CC2)nc2c1c(=O)n(C)c(=O)n2C | . | -14.2 | 17764* | 6.4 | 6.0
CCC(C)Nc1nc(-c2cccc(OC)c2O)nc2ccccc12 (stereo unspecified) | . | -3.1 | 3087 | ? | -0.9
COc1ccc(C(C(=O)NC2CCCC2)N(C(=O)c2snc(-c3ccc(F)cc3)c2N)c2ccc(F)cc2)cc1 (stereo unspecified) | . | -2.1 | 24202* | -1.8 | -2.4
